Compounds with a hit are over-represented: about 3% of the library has one in this group of screens.
Sm TGR inh: inhibitors of Schistosoma mansoni thioredoxin glutathione reductase; Q962Y6; purified TGR, DTNB reduction, TNB absorbance 405 nm; Potency, µM (titrated, usually from 114 µM), inactives show at the top dose activity change, negative = inhibition, usual class: inhibitors; 3% of 360,000 active; active = well fitted inhibition curve with a large enough effect; inconclusive = small, poorly fitted or top-dose-only effect; inactive = no such curve, though single readings can be large or run the other way; also: % is scaled to controls: 0 for no effect and ±100 for the full control effect; nearly all actives have a fitted effect of over 60% in size
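Kinetic colorimetric format: TGR-catalysed, NADPH-driven DTNB reduction monitored via TNB absorbance. Enzyme dispensed at 20 nM; compound exposure 15 min at room temperature before reaction start.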
SARS PLP yeast: SARS-CoV PLP inhibition in yeast; S. cerevisiae expressing SARS-CoV PLpro, growth rescue; Potency, µM (highest dose often 32.9 µM), without a hit: at the highest dose activity, positive = growth rescue, most hits filed as activators; 0.19% of 330,000 active; calls by dose curve; also: 0% is about no effect; nearly all actives have a fitted effect of over 55% in size
Starred values were filed as active, the others as inactive; ? = inconclusive; / = no result given; [ ] = another dose, or the depositor's remark. Potency is read from the fitted curve at half-maximal effect.

SMILES	Sm TGR inh	SARS PLP yeast
CCCc1nc2ccccc2c(C(=O)OCC(=O)NCc2ccco2)c1CC	?	-0.6%
COc1ccc(-c2cc(C(F)(F)F)n3nc(C(=O)Nc4ccccc4SC)cc3n2)cc1OC	3.2%	/
CCOC(=O)N1CCN(c2nc(-c3ccc(Cl)cc3)cs2)CC1	3.8%	-5.4%
CC(C)c1ccc(Nc2ncnc3onc(-c4ccc(F)cc4)c23)cc1	-6.6%	/
CCn1nc(C)cc1C(=O)OCC(=O)c1ccc(Cl)cc1	0.4%	-1.7%
N#Cc1c(NC(NC(=O)c2ccco2)C(=O)c2ccccc2)sc2c1CCCC2 (centres undefined)	14.8%	-14.8%
CCc1ccc(-c2nc(CSCC(=O)NCc3ccccc3OC)c(C)o2)cc1	1.4%	/
O=C(C1=NN(c2ccccc2)C2C(=O)N(c3ccc(Cl)cc3)C(=O)C12)c1ccccc1 (centres undefined)	-6.8%	10.3%
O=C(CC1N=C2c3ccccc3N=C(SCc3ccc(F)cc3)N2C1=O)NCc1ccco1 (centres undefined)	?	6.2%
O=C(COC(=O)c1cncc(Br)c1)NCc1ccc(F)cc1	-0.8%	-1.5%
COc1ccc(C2/C=C\CN(C(=O)Nc3ccccc3)CC(=O)N2Cc2ccc(F)cc2)cc1 (centres undefined)	9.3%	-5.6%
CC1(c2ccccc2)CC(c2ccccc2)=Nc2ccccc2N1 (centres undefined)	?	3.8%
Cn1cc(CN(C(=O)Nc2ccccc2)C2CCCCC2)c2ccccc21	7.2%	/
COc1cccc(Cn2c(=O)n(CC3CCC(C(=O)N4CCOCC4)CC3)c(=O)c3sccc32)c1 (centres undefined)	-0.4%	/
Cc1ccc(-n2c(=O)c3c(cnn3C)n(CC(=O)Nc3cccc(C)c3)c2=O)cc1	-0.4%	/
COc1cc(/C=N/N2CCCCC2)cc(OC)c1O	14.1µM*	0.0%
Oc1ccc(Cl)cc1C1=NNC(c2cc(Br)cc3c2OCOC3)C1 (centres undefined)	25.1µM*	-1.3%
O=C1CCCC2=C1C(c1ccc(O)c(O)c1)Nc1ccc3ncccc3c12 (centres undefined)	20µM*	0.0%
CC(=O)Oc1ccc(-n2c(=O)c3ccccc3c3ccccc3c2=O)cc1	/	0.1%
O=C(O)Cc1ccc(NC(=S)Nc2cccc(Cl)c2Cl)cc1	?	7.0%
COc1ccccc1NC(=O)C1=C(C)Nc2ncnn2C1c1ccccn1 (centres undefined)	5.1%	/
O=C1COc2ccc(S(=O)(=O)N3CCCC3)cc2N1	-0.9%	-1.6%
Cc1ccc(CNC(=O)C2CCC(CNS(=O)(=O)c3ccc4c(c3)CCCC(=O)N4)CC2)cc1 (centres undefined)	9.2%	/
CCN(CC)c1ccc(NC(=O)CN(C)S(=O)(=O)c2cccc3nsnc23)c(C)c1	-13.6%	/
O=C1NC(=O)/C(=C\c2ccccc2Oc2ccc(F)c(F)c2)S1	0.0%	2.5%
SMILES	Sm TGR inh	SARS PLP yeast
Cc1ccc(CN(C(=O)COc2ccccc2Cl)c2ccccn2)o1	39.8µM*	/
CN1C(=O)C(Cc2cccc3ccccc23)C(=O)N(C)C1=O	14.1µM*	0.0%
O=C(NCCc1ccccc1)c1ccc2nc(-c3ccco3)c(-c3ccco3)nc2c1	1.26µM*	-2.9%
COc1cc2c(cc1OC)[C@@H]1O[C@](c3ccsc3)(C2)Oc2cc(C)n(-c3ccccc3)c(=O)c21	-15.9%[22.9 µM]	-1.0%[6.58 µM]
COc1ccc(C(c2c(O)ccc3ccccc23)N2CCOCC2)c(OC)c1 (centres undefined)	3.55µM*	-15.5%
CCCN(CCC)C1CC(=O)N(Cc2ccccc2)C1=O (centres undefined)	10µM*	-16.4%
O=C(O)C1Nc2c(C(=O)N3CCOCC3)cccc2C2C=CCC12 (centres undefined)	?	2.3%
CCOc1ccccc1CNC(=O)C1CCCN(c2ncnc3onc(-c4ccc(F)cc4)c23)C1 (centres undefined)	-3.8%	/
COc1cccc(/C=N/NC(=O)c2ccc3nc[nH]c3c2)c1O	-13.4%	-0.4%
O=C(O)c1ccc2c(c1)C(=O)N([C@H](Cc1ccc(C(F)(F)F)cc1)C(=O)O)C2=O	-1.2%	-6.6%
Cc1ccc(-c2onc(C)c2C)cc1S(=O)(=O)Nc1cccc(Cl)c1C	2.1%	/
Cc1nnc(SCc2ccccc2Cl)c2cc3occc3n12	10.8%	/
O=C(O)CCc1ccc(-c2ccccc2)n1-c1ccc(C(=O)O)cc1	17.8µM*	1.1%
CCCC(CCC)C(=O)NC1CC(=O)N(c2ccc3c(c2)OCCO3)C1 (centres undefined)	-1.4%	/
Cn1c(SCC(=O)C(C)(C)C)nnc1-c1ccncc1	5.6%	9.7%
Nc1nc(CN2CCN(Cc3ccccc3)CC2)nc(Nc2ccccc2)n1	?	-4.6%
Cc1ccc2oc(-c3ccc(NC(=O)c4oc5ccc(Cl)cc5c4C)cc3)nc2c1	5.9%	/
CCOC(=O)c1noc2nc(C)n(CC(=O)Nc3ccc(Br)cc3C)c(=O)c12	-3.5%	/
COc1ccc(C2C3=C(CCCC3=O)Nc3ccc4ncccc4c32)cc1OC (centres undefined)	20µM*	-0.5%
CCC(=O)N(CCc1ccccc1C)Cc1cc2ccc(C)cc2[nH]c1=O	15.0%	-0.6%
Cc1ccc(Cn2c(=O)n(Cc3ccccc3Cl)c(=O)c3cccnc32)cc1	0.1%	/
O=C1CSC2(C(=O)N(Cc3c(F)cccc3Cl)c3ccccc32)N1c1ccc(F)c(F)c1 (centres undefined)	1.2%	/
CCc1cccc2c(-c3ccccc3)nc(SCC(=O)Nc3ccccc3)nc12	9.9%	/
O=C(COC(=O)c1cncc(Br)c1)NCc1ccco1	25.1µM*	10.3%
O=C(O)Cc1ccc(NC(=S)Nc2ccc(Br)cc2Cl)cc1	22.4µM*	-0.9%
SMILES	Sm TGR inh	SARS PLP yeast
C=CCC(O)(CCN1CCCCC1)c1ccccc1 (centres undefined)	25.1µM*	4.2%
Cc1cccc(N=C2NC(=O)/C(=C/c3cccs3)S2)c1	-5.1%	-6.4%
CCn1c(O)c(/C=N/NC(=O)c2ccncc2)c(=O)[nH]c1=S	?	1.5%
Cc1cc(Cl)ccc1C(=O)C1CCCN(C(=O)c2ccoc2)C1 (centres undefined)	-16.4%	-2.8%
O=C(Nc1cccnc1)c1ccc(NS(=O)(=O)c2cc([N+](=O)[O-])ccc2Cl)cc1	31.6µM*	0.5%
COc1cc(C2c3c(oc4ccccc4c3=O)C(=O)N2c2nncs2)cc(OC)c1OC (centres undefined)	8.8%	/
COc1ccc(C(=O)N/C(=C\c2ccco2)C(=O)NCc2cccnc2)cc1	?	-4.9%
CC(C)N1CCc2c(sc(NC(=O)c3ccc(S(=O)(=O)N4CCOCC4)cc3)c2C#N)C1	44.7µM*	1.6%
COc1ccc(C2CC(=O)N3CN(C4CCCCC4)CSC3=C2C#N)cc1 (centres undefined)	7.94µM*	/
O=C(NC1CCCCC1)c1ccc(Cn2c(SCc3cccc(F)c3)nc3cccnc32)cc1	5.3%	/
COc1ccc(NC(=O)C(C)N(c2ccccc2)S(C)(=O)=O)cc1 (centres undefined)	2.5%	/
CCN1CCCC(Sc2nc3c([nH]2)c(=S)n(C)c(=O)n3C)C1 (centres undefined)	39.8µM*	-2.2%
COc1cc(NC(=O)Cn2c(=O)nc(-c3ccccc3F)c3cc(Cl)ccc32)cc(OC)c1	-8.5%	/
CCOC(=O)CSc1n[nH]c(=S)s1	?	-0.3%
COc1ccc(C2CC(=O)C3=C(C2)Nc2ccccc2N(C(C)=O)C3c2ccco2)cc1 (centres undefined)	0.0%	-1.5%
C=C(C)C1CC=C(C)/C(=N/NC(=O)c2ccc(NC(=O)c3cccc(C)c3)cc2)C1 (centres undefined)	-11.8%	9.4%
O=C(NC1CCCC1)c1ccc2nc(-c3ccco3)c(-c3ccco3)nc2c1	3.16µM*	0.6%
C=CCOc1ccc(C2/C(=C(\O)c3ccc4c(c3)CC(C)O4)C(=O)C(=O)N2CCN2CCOCC2)cc1OCC (centres undefined)	39.8µM*	-2.1%
COCCn1c(C)cc(O)c(C(c2ccccc2Cl)N2CCN(c3ccccc3)CC2)c1=O (centres undefined)	3.16µM*	/
C(=C1/CCCC2=C1Nc1ncnn1C2c1ccccc1)/c1ccccc1 (centres undefined)	0.501µM*	?
CC1(C)CC(=O)N(c2cc(Cl)ccc2Cl)C(=O)C1	-1.1%	-0.1%
CCS(=O)(=O)c1ncc(Cl)c(C(=O)Nc2ccc(C)cc2)n1	6.31µM*	-11.0%

Compound activity deposited in PubChem by National Center for Advancing Translational Sciences (NCATS).
